13 compounds from PubChem BioAssay (NCI) can be followed below.

About 83,000 compounds went through this panel and 20% of them were active in at least one assay; those are over-represented in the sample as a whole.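 Activity criterion: percent growth below 10, measured after cells in 96-well plates were exposed to a single compound concentration for 48 hours.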 Unmarked numbers belong to inactive results. Active and inactive are the calls of the source.

Among the test systems are HCT-15 colon; HT29 colon; SNB-75 CNS; SNB-19 CNS; U251 CNS; PC-3 prostate; SK-MEL-5 melanoma; UACC-62 melanoma; LOX IMVI melanoma; SK-MEL-28 melanoma.
Experiment in all cases: NCI-60 one-dose screen, 48 h (100 = growth as untreated, 0 = no growth, -100 = all killed)
Holding throughout (conditions): 10 µM unless noted

Regarding `CC(=O)Nc1ccc([I+]c2ccc([N+](=O)[O-])cc2)cc1`, the growth with HCT-15 colon is 100%; in the experiment with HT29 colon, 81.3%; in the experiment with SNB-75 CNS, 90.5%; with SNB-19 CNS it was 109%; with U251 CNS it was 81.1%; in the experiment with PC-3 prostate it was 82.3%. Moreover, the growth is 80.6% with SK-MEL-5 melanoma, 81.1% with UACC-62 melanoma, 90.5% in the experiment on LOX IMVI melanoma and 106% in the experiment with SK-MEL-28 melanoma.
Take `C#C[C@H](O)/C=C/CCCCCCC#C[C@H](O)CC[C@@H](O)C#CCCCCCC/C=C/[C@@H](O)C#C`: the growth is 80.4% with HCT-15 colon; 80.6% with HT29 colon; 85.1% with SNB-75 CNS; 101% with SNB-19 CNS; 89.3% in the experiment on U251 CNS; 80.7% with PC-3 prostate. In addition, the growth is 91.9% in the experiment with SK-MEL-5 melanoma, 80% in the experiment on UACC-62 melanoma, -71.2% (active) in the experiment with LOX IMVI melanoma and 101% in the experiment on SK-MEL-28 melanoma.
As to `CC(=O)N[C@@H](CNC(=O)c1cc(NC(=O)c2cc(NC(=O)c3cc(NC(=O)c4nccn4C)cn3C)cn2C)cn1C)CC(=O)Nc1cn(C)c(C(=O)Nc2cc(C(=O)Nc3cc(C(=O)Nc4cc(C(=O)NCCCN(C)CCCNC(=O)c5cccc(C(=O)O)c5)n(C)c4)n(C)c3)n(C)c2)n1`, the growth in the experiment on HCT-15 colon is 103%; in the experiment with HT29 colon, 67.6%; in the experiment on SNB-75 CNS it was 107%; with SNB-19 CNS, 86.3%; in the experiment with U251 CNS, 64%; in the experiment on PC-3 prostate it was 88.6%. Further, the growth is 96.6% with SK-MEL-5 melanoma, 59.1% in the experiment with UACC-62 melanoma, 80.7% with LOX IMVI melanoma and 107% in the experiment with SK-MEL-28 melanoma.
With `C[C@]12O[C@H]1[C@H](O)c1c(cc(O)c3c1C(=O)c1cccc(O)c1-3)C2=O`, the growth with HCT-15 colon was 103%; in the experiment on HT29 colon it was 92.9%; in the experiment with SNB-75 CNS, 86.3%; in the experiment with SNB-19 CNS, 104%; in the experiment on U251 CNS, 97.6%; with PC-3 prostate it was 87.3%. Also, the growth was 97.7% with SK-MEL-5 melanoma, 88.2% in the experiment with UACC-62 melanoma, 87.8% with LOX IMVI melanoma and 107% in the experiment on SK-MEL-28 melanoma.
Turning to `COc1ccc(-c2nn(-c3ccc(NC(=O)c4cc(Cl)cc(Cl)c4)cc3)cc2-c2ccncc2)cc1Cl`, the growth with HCT-15 colon was 21.7%; in the experiment with HT29 colon it was 8.22% (active); in the experiment on SNB-75 CNS, 72.4%; in the experiment with SNB-19 CNS it was 82.8%; in the experiment on U251 CNS, 39.2%; in the experiment on PC-3 prostate, 47.9%. Moreover, the growth in the experiment on SK-MEL-5 melanoma was 54.8%; in the experiment with UACC-62 melanoma, 63.5%; in the experiment with LOX IMVI melanoma, 22.9%; in the experiment on SK-MEL-28 melanoma, 75.1%.
For the compound `COc1ccc(/C=C/C(=O)c2ccc(NC(=O)CSc3nnc(-c4cc(OC)c(OC)c(OC)c4)o3)cc2)cc1`, the growth is -79.6% (active) with HCT-15 colon; -80.9% (active) with HT29 colon; -89.7% (active) in the experiment with SNB-75 CNS; -48.7% (active) in the experiment on SNB-19 CNS; -90.1% (active) in the experiment with U251 CNS; -34.7% (active) with PC-3 prostate. The growth in the experiment with SK-MEL-5 melanoma is -84.2% (active); with UACC-62 melanoma, -46.3% (active); in the experiment on LOX IMVI melanoma it was -69.4% (active); in the experiment with SK-MEL-28 melanoma, -21% (active).
`CS(=O)(=O)Nc1cccc(-c2ccc3ncnc(Nc4cncc(Cl)c4)c3c2)c1`: the growth in the experiment with HCT-15 colon was 16%; in the experiment with HT29 colon, 5.04% (active); with SNB-75 CNS, 19.8%; in the experiment on SNB-19 CNS, 51.4%; in the experiment with U251 CNS it was 23.8%; in the experiment with PC-3 prostate it was 19.8%. Further, the growth is 35.6% in the experiment with SK-MEL-5 melanoma, 29% with UACC-62 melanoma, 11% with LOX IMVI melanoma and 43.7% in the experiment on SK-MEL-28 melanoma.
Turning to `COc1ccc(/C=C2\CS(=O)(=O)C/C(=C\c3ccc(OC)cc3)C2=O)cc1`, the growth with HCT-15 colon was 2.14% (active); in the experiment on HT29 colon it was -51.2% (active); with SNB-75 CNS, 60.2%; with SNB-19 CNS it was 3.69% (active); with U251 CNS it was -3.78% (active); with PC-3 prostate, -33.5% (active). The growth with SK-MEL-5 melanoma was -91.5% (active); in the experiment with UACC-62 melanoma, -64.1% (active); in the experiment on LOX IMVI melanoma it was -26.7% (active); in the experiment on SK-MEL-28 melanoma, -23.4% (active).
Take `Nc1nc(Cl)c2c(C(F)(F)F)cn(CC3CCNCC3)c2n1`: the growth in the experiment on HCT-15 colon was 35.6%; with HT29 colon it was 19.7%; in the experiment with SNB-75 CNS, 97.6%; in the experiment with SNB-19 CNS it was 61.5%; with U251 CNS, 45%; with PC-3 prostate, 93.2%. Besides, the growth in the experiment on SK-MEL-5 melanoma was 94.9%; in the experiment on UACC-62 melanoma, 86.8%; in the experiment with LOX IMVI melanoma, -12.9% (active); with SK-MEL-28 melanoma, 83.6%.
On to `O=C(Nc1ccc(F)cc1)Nc1ccc(Cl)c([N+](=O)[O-])c1`, for which the growth in the experiment with HCT-15 colon is 11.1%; in the experiment on HT29 colon, 13.6%; in the experiment on SNB-75 CNS, 46.7%; with SNB-19 CNS, 21.5%; with U251 CNS, 15.5%; with PC-3 prostate, 6.25% (active). In addition, the growth was 22% in the experiment with SK-MEL-5 melanoma, 15.9% in the experiment on UACC-62 melanoma, 9.41% (active) in the experiment on LOX IMVI melanoma and 22.6% with SK-MEL-28 melanoma.
For the compound `CCCCOc1nc2ccc(Cl)cc2cc1/C=C/C(=O)/C=C/c1ccc(OC)cc1`, the growth in the experiment on HCT-15 colon is 91.5%; in the experiment with HT29 colon, 71.6%; with SNB-75 CNS, 97.9%; in the experiment with SNB-19 CNS it was 105%; in the experiment on U251 CNS it was 80.5%; in the experiment on PC-3 prostate, 88.9%. The growth with SK-MEL-5 melanoma is 93.9%; in the experiment on UACC-62 melanoma it was 78.9%; in the experiment with LOX IMVI melanoma it was 71.5%; in the experiment on SK-MEL-28 melanoma, 107%.
For `CC(C)(C)NCC(O)COc1c(Br)c(Br)c(Br)c2c1OC(C)(C)C2` (stereo not given), the growth in the experiment with HCT-15 colon was -66.9% (active); in the experiment with HT29 colon it was -72.7% (active); in the experiment with SNB-75 CNS, 5.77% (active); in the experiment with SNB-19 CNS, -47.2% (active); in the experiment with U251 CNS, -92.4% (active); in the experiment with PC-3 prostate, -90.2% (active). Further, the growth is -97% (active) in the experiment on SK-MEL-5 melanoma, -79.8% (active) in the experiment on UACC-62 melanoma, -90.9% (active) in the experiment on LOX IMVI melanoma and -83.7% (active) in the experiment on SK-MEL-28 melanoma.
In the case of `COc1ccc(C2=NN(C(=O)COc3ccc(Cl)cc3)C(O)(c3cc(F)c(Cl)cc3Cl)C2)cc1` (stereo not given), the growth in the experiment with HCT-15 colon is 98.6%; in the experiment with HT29 colon, 99.4%; in the experiment with SNB-75 CNS it was 88.2%; with SNB-19 CNS it was 94.7%; in the experiment with U251 CNS it was 104%; with PC-3 prostate it was 75%. In addition, the growth in the experiment with SK-MEL-5 melanoma is 114%; in the experiment with UACC-62 melanoma, 111%; with LOX IMVI melanoma, 83.8%; with SK-MEL-28 melanoma, 103%.
